G9a inh – G9a (human) methyltransferase inhibition. Q96KQ7. G9a H3K9 monomethylation, AlphaScreen, 2 h. Potency, µM (titrated, usually from 102 µM), inactives show top-dose activity, negative = inhibition, most hits filed as inhibitors. hit rate 8.8% among 350,000; note: potency is the fitted concentration of half-maximal effect; nearly all actives have a fitted effect of over 75% in size
Target sequence (Q96KQ7 913-1193 limits assumed): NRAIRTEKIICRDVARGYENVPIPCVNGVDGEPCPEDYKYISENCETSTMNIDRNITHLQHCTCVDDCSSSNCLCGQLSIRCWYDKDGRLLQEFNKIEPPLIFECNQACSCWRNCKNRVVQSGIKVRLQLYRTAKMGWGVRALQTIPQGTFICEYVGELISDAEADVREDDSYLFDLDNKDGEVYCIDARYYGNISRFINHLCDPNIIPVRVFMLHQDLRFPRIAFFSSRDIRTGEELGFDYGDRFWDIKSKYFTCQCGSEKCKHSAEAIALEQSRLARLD
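Chemiluminescent proximity detection of H3K9 monomethylation, read after 10 min bead incubation in the dark. Reaction: 20 nM G9a, 500 nM biotin-H3K9 peptide, 20 uM SAM cofactor, 2 h, room temperature, following 15 min enzyme-compound preincubation.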
Tau fluor cs – counter-screen for tau fibril formation inhibitors; hit rate 0.93% among 280,000; tau K18 P301L Alexa594 fluorescence, heparin fibrillization; Potency, µM (series often up to 57.7 µM), inactives show top-dose activity change, negative = decrease; AID 1463; note: potency is the fitted concentration of half-maximal effect; nearly all actives have a fitted effect of over 55% in size
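Human tau K18 P301L (15 uM unlabeled, 0.24 uM Alexa 594-labeled) in 100 mM sodium acetate pH 7 with 20 uM heparin, 6 hr at 37 C. ThT 30 uM added, 1 hr ambient; Alexa 594 FP and total fluorescence read at 555/632 nm.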
Tau fibril FP – tau fibrillization inhibition (FP) | P10636 | K18 P301L tau heparin fibrillization, Alexa594 FP, 6 h | Potency, µM (top dose mostly 57.7 µM), for the others: top-dose activity, negative = inhibition, usual class: inhibitors | hit rate 0.39% among 280,000 | AID 1468; note: potency is the fitted concentration of half-maximal effect; nearly all actives have a fitted effect of over 55% in size
Target sequence (P10636 561-689 P618L limits assumed): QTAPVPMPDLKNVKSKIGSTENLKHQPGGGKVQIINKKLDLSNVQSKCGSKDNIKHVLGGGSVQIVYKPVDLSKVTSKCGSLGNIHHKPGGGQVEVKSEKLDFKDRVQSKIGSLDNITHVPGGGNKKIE
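Recombinant K18 P301L […], labeled with Alexa 594 at 0.24 uM over 15 uM unlabeled; heparin inducer 20 uM final; 37 C, 6 hr; FP endpoint.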
Sfp PPTase inh – Sfp phosphopantetheinyl transferase inhibition; Potency, µM, without a hit: largest response in the series, negative = inhibition, usual class: inhibitors; Q9F4F7; Biochemical Sfp PPTase activity, qHTS; AID 1490; hit rate 3.5% among 310,000;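 note: the enzyme is Sfp with the accession as filed and its product quenches rhodamine fluorescence; potency is the fitted concentration of half-maximal effect; 0% = enzyme reaction without inhibitor and -100% = no enzyme wells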
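Fluorescence-quenching assay with 15 nM Sfp, 5 uM rhodamine-CoA and 12.5 uM BHQ-2-labelled ybbR peptide in pH 7.6 Hepes/MgCl2 buffer. Enzyme was pre-incubated with compound for 15 min at room temperature. Rate was taken from the 30-min fluorescence change (525/598 nm).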
Tau fibril ThT – tau fibrillization inhibition (ThT binding); P10636; recombinant tau K18 P301L (four-repeat tau fragment), heparin-induced fibrillization, ThT fluorescence; Potency, µM (doses to about 57.4 µM), for the others: at the highest dose activity, negative = inhibition, actives largely listed as inhibitors; hit rate 2.1% among 270,000; note: potency is the fitted concentration of half-maximal effect; nearly all actives have a fitted effect of over 55% in size
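Recombinant human tau K18 fragment […] carrying P301L, 15 uM unlabeled plus 0.24 uM Alexa 594-labeled, was fibrillized with 20 uM heparin in 100 mM sodium acetate pH 7 for 6 hr at 37 C; 30 uM ThT fluorescence read after 1 hr.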
FBPA coupling cs – counter-screen for Giardia aldolase inhibitors: coupling enzyme system | activity change, negative = inhibition, % at 58.2 µM, hits read low | hit rate 0.67% among 290,000 | coupling enzyme system counterscreen, AmpLite Red fluorescence | AID 2472; in the data active = activity change below about -30%
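Compounds tested against the coupling enzymes alone at 57.5 uM final; readout was AmpLite Red fluorescence (525/598 nm) after 20 min at RT.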
An asterisk follows results filed as active; u = inconclusive; x = no result shown; [ ] = remark or other dose. An excerpt weighted towards active compounds, which were near 11% of everything screened. Unless noted, calls come from the whole dose curve; as a rule, active = well fitted curve in the direction sought with a large enough effect; inconclusive = small, poorly fitted or top-dose-only effect, or another doubt; inactive = no such curve, though single readings can be large; an effect the other way counts as inactive or inconclusive. Unless noted, % is set by controls: 0 for no effect and ±100 for the full control effect.

SMILES	G9a inh	Tau fluor cs	Tau fibril FP	Sfp PPTase inh	Tau fibril ThT	FBPA coupling cs
Cc1cc(=O)[nH]c2ccc(Cl)cc12	u	7%	7%	-11%	5%	2
OCCN(Cc1ccccc1)Cc1ccccc1O	10µM*	-5%	0%	-13%	0%	-1
Nc1ccc2nc(CCCCCCc3nc4ccc(N)cc4[nH]3)[nH]c2c1	45µM*	u	4%	10%	u	-11
COc1ccc(NS(=O)(=O)c2ccc(-c3n[nH]c(=S)n3Cc3ccccc3)cc2)cc1	4µM*	-12%	4%	-5%	-4%	-2
CCOc1ccc(NC(=O)CSc2nc3c([nH]c4ccccc43)c(=O)n2-c2cc(C)cc(C)c2)cc1	10%[59 µM]	-13%	-12%	x	-8%	x
COc1ccc(CCNc2nc(SCc3ccc(F)cc3)nc3ccccc23)cc1OC	-3%[59 µM]	-16%	-11%	x	-15%	x
O=C(Oc1ccccc1)N1CCN(C(=O)c2ccco2)CC1	13%	x	x	0%	x	1
COc1cc2c(cc1OC)C(COc1ccc3c(C)cc(=O)oc3c1)N(C(=O)CC(C)C)CC2 (stereo unspecified)	1%[59 µM]	-22%	-3%	x	u	x
C/C(=N\Nc1ncc(Cl)cc1Cl)c1ccc(N2CCOCC2)cc1	56µM*	-13%	11%	25µM*	u	1
COc1ccccc1Oc1c(NS(=O)(=O)c2ccc(C(C)(C)C)cc2)nc(-c2ncccn2)nc1OCCO	10%[12.7 µM]	x	x	56µM*	x	x
CCN(CCO)Cc1cc(=O)oc2cc3c(cc12)CCC3	40µM*	-5%	-6%	9%	-12%	-3
Cc1oc(-c2cccc(Cl)c2)nc1Cn1c(SCc2ccc(F)cc2)nc2cccnc21	u	-16%	4%	x	-9%	x
COc1cccc(Nc2sc(C(=O)c3ccc(F)cc3)c(N)c2C(=O)NCc2ccc(C)cc2)c1	11µM*	u	1%	x	u	x
Cc1cccn2c(=O)c3cc(S(=O)(=O)c4ccc(F)cc4)c(=N)n(Cc4ccco4)c3nc12	-6%	-20%	-2%	-12%	-20%	5
CN=c1scc(-c2ccccc2F)n1/N=C/c1ccc(O)c(O)c1O	13µM*	25µM*[quencher]	u	3.2µM*	14µM*	-47*
Fc1ccc(/C=N/n2c(C3CCCCC3)n[nH]c2=S)cc1	7.1µM*	x	x	u	x	-2
CC1CCC(NC(=O)Nc2cccs2)CC1 (stereo unspecified)	u	-15%	6%	-20%	-21%	0
O=S(=O)(Nc1ccc2c(c1)OCO2)c1ccc(Cl)cc1F	3%[2.33 µM]	x	x	x	x	x
Cc1ccc(-n2cccn2)c([C@@H]2C[C@H]3CN(C)C(=O)[C@]34CCCN24)c1	-28%	4%	2%	-5%	1%	1
COc1ccc(-n2c(Cc3cccn3C)nnc2SCC(=O)N2CCOCC2)cc1	71µM*	2%	16%	2%	-2%	2
COc1cc2c3c(c1)-c1c(sn(-c4cc(OC)ccc4OC)c1=S)C(C)(C)N3C(=O)C2=O	u	-26%	6%	-10%	u	1
CC(C)[C@H](Nc1ccc(C(F)(F)F)cc1[N+](=O)[O-])C(=O)O	x	3%	3%	36%	-14%	15
CC1(C)CCC[C@@](C)([C@H]2CC[C@]3(C)[C@@H]2[C@H](O)C[C@@H]2[C@@]4(C)CC[C@H](O)C(C)(C)[C@@H]4[C@@H](O)C[C@]23C)O1	15%[59 µM]	-14%	1%	9%	-15%	3
CCOC(=O)c1cnc(-n2nc(C)cc2C)nc1Nc1ccc(C)cc1	u	-2%	8%	2%	-4%	-2
Clc1ccc2c(c1)c1cc(Cl)ccc1n2CN1CCOCC1	15%[59 µM]	u	13µM*	-18%	u	-1
COc1ccc2c(C)c(CCC(=O)NCCc3ccc(OC)c(OC)c3)c(=O)oc2c1	0%[59 µM]	-7%	-7%	x	-15%	x
N#CC1=C(SCC(=O)NC2CC2)NC(=O)C(C#N)C12CCCCC2 (stereo unspecified)	9%	5%	4%	18%	-1%	3
O=C(N/N=C/c1cc(Cl)cc(Cl)c1O)c1ccncc1	-4%	-11%	11%	15%	-13%	5

Screens as filed in PubChem.
